Screens as filed in PubChem.
FBW7 activator = activators of human E3 ligase FBW7. Q969H0. AlphaScreen FBW7–phospho-cyclin E peptide binding, activator screen. normalized activity (activation), % at 26.1 µM. 650,000 tested, 0.13% active. AID 1259310; in the data active = normalized activity above about 1.9%;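 also: purified mutant Fbw7 with reduced substrate affinity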
TEAD-YAP inh = TEAD-YAP interaction inhibition. HEK-TIYL cells, TEAD-Gal4/YAP UAS-luciferase luminescence. inhibition, % at 9.12 µM. 640,000 tested, 1.4% active. AID 1259422; in the data active = inhibition above about 32%
GPR151 ag = activators of human GPR151; Q8TDV0; PathHunter beta-arrestin GPR151 cells, luminescence; activation, % at 11.2 µM; 650,000 tested, 1% active; AID 1508602; in the data active = activation above about 4.9%
Target sequence (Q8TDV0 whole entry, looked up): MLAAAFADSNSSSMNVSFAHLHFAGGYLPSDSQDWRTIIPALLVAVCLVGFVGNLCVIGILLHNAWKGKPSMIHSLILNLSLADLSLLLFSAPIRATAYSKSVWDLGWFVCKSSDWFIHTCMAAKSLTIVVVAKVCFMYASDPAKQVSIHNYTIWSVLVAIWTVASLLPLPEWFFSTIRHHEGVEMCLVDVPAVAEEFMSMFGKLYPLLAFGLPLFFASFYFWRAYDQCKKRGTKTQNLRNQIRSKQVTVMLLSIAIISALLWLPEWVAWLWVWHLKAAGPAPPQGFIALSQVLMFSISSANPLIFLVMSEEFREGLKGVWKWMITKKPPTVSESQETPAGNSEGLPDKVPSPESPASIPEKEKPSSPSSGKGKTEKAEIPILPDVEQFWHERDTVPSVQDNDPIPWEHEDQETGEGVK
MITF primary = human MITF inhibition, primary screen | O75030 | AlphaScreen MITF homodimerization, bead proximity signal | inhibition, % at 2.6 µM | 650,000 tested, 0.91% active | AID 1259374; in the data active = inhibition above about 50%
GPR151 confirm = confirmation of human GPR151 activators. shares compounds with GPR151 ag. GPR151 PathHunter beta-arrestin cells, luminescence, 90 min; % of EA-reagent control over plate median. activation, % at 11.2 µM. 6,700 tested, under 10 active. AID 1508609;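 active = mean percent activation across replicates above the confirmation screen cutoff of 4.91%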
GPR119 counter = GPR119 activation, counter-screen for GPR151 activators; shares compounds with GPR151 ag; GPR119 PathHunter beta-arrestin cells, luminescence, 90 min; 0 = compound-well median, 100 = enzyme-acceptor control; activation, % at 11.2 µM; 6,700 tested, 0.3% active;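 active = mean percent activation in the counterscreen above 29.09%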;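 also: counterscreen on off-target GPR119 to flag nonselective hits from the GPR151 activator screen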
Numbers stand for hits; n = inactive; x = no result given; ! = not confirmed by another sample. This is a sample that favours compounds with a hit; in the whole collection about 3.4% have one here.

SMILES	FBW7 activator	TEAD-YAP inh	GPR151 ag	MITF primary	GPR151 confirm	GPR119 counter
CN(C)/C(CBr)=C1/N=C(c2ccccc2)OC1=O	n	n	n	n	x	x
CCOC(=O)c1c(NC(=O)/C=C/C(=O)O)sc2c1CCCCC2	n	n	n	n	x	x
COCC(=O)N1CCCc2ccc(NS(=O)(=O)c3cc(C)ccc3C)cc21	n	n	6.8	n	n	n
CC(C)C[C@H]1NC(=O)[C@@H]2C[C@H](NCc3nc(-c4ccc(F)cc4)cs3)CN2C1=O	n	n	n	n	x	x
COCCNc1oc(-c2ccccc2)nc1S(=O)(=O)c1ccc(C)cc1	n	n	6.1	n	n	n
COc1ccc(C(=O)NC2CC2)cc1OC1CCN(Cc2ccc(F)cc2F)CC1	n	n	5.6	n	n	n
CC(=O)Nc1nc2c(Cl)ccc(Cl)c2s1	n	n	n	n	x	x
C=CCC(O)(CC=C)C(C)NC(=O)C1CC(Cc2cccc(Cl)c2)=NO1 (centres undefined)	n	n	11	n	n	n
O=C(NNC(=O)C1CCCCC1)c1cnccn1	n	n	n	n	x	x
CCOC(=O)c1ccc(NC(=O)CC2COc3ccccc3O2)cc1 (centres undefined)	n	n	5.8	n	n	n
COc1c(C)cccc1C(=O)Nc1cccc(-c2nc3ncccc3o2)c1	n	n	7.4	n	n	n
C/C(CC(=O)NCCc1ccccc1)=N\NC(=O)C(=O)Nc1cccc(C)c1	n	n	n	n	x	x
O=C1CSC(=S)N1CCCCCCN1C(=O)CSC1=S	n	n	n	n	x	x
CCc1ccccc1NS(=O)(=O)c1ccc2oc(=O)ccc2c1	n	n	13	n	n	n
O=C1CN(c2ccc(S(=O)(=O)N3CCCC3)cn2)CCN1	n	n	n	n	x	x
O=C(COc1ccccc1)Nc1ccccc1NC(=O)COc1ccccc1	n	n	5.8	n	n	n
Cc1ccc(Sc2cc(C(=O)NC(C)c3ccccc3)c3ccccc3n2)cc1 (centres undefined)	n	n	n	n	x	x
O=C(O)CCCCn1c(SCc2ccccc2)nc2ccsc2c1=O	n	n	n	n	x	x
O=C(Cn1c(=O)[nH]c2ccsc2c1=O)NC1CCCCC1	n	n	5.3	n	n	n
Cc1cc(=O)n(C)c(=O)n1CCCCCOc1ccc([N+](=O)[O-])cc1	n	n	n	n	x	x
CC1CCCCN1Cc1ccc(C(=O)NCc2cccs2)c(=O)[nH]1 (centres undefined)	n	n	n	n	x	x
O=C(CSc1nc2ccsc2c(=O)n1NC(=O)c1ccccc1)NCC1CCCO1 (centres undefined)	n	n	n	n	x	x
O=C1Nc2ccc3ccccc3c2C(c2ccccc2)N1 (centres undefined)	n	n	9.1	n	n	n
COc1cc(/C=C(/C(=O)OCC(N)=O)c2ccc(-c3ccccc3)cc2)cc(OC)c1OC	n	n	5.1	n	n	n
COc1ccc(C(=O)COc2cccc3ccccc23)c(OC)c1	n	n	n	n	x	x
SMILES	FBW7 activator	TEAD-YAP inh	GPR151 ag	MITF primary	GPR151 confirm	GPR119 counter
COc1ccc(/C=C/C(=O)c2ccc[nH]2)cc1OC	n	n	5.8	n	n	n
CCn1c(=NC(=O)c2ccco2)sc2cccc(OC)c21	n	n	5.0	n	n	n
CCCCNC(=O)CSc1nc2c(sc(=S)n2CCN(CC)CC)c(=O)n1-c1ccccc1OC	n	n	n	n	x	x
CCc1cc(N2CCCC2)n2nc3nc(C)cc(C)c3c2n1	n	n	n	n	x	x
COc1ccc(NC(=O)c2ccccc2NC(=O)c2cccc(S(=O)(=O)N3CCCCCC3)c2)cc1	n	n	n	n	x	x
Cc1cc(NC2CC2)nc(Nc2ccc(-n3ccnc3)cc2)n1	n	n	5.3	n	n	n
COc1ccc(-c2cnc(NCCCn3ccnc3)nc2)cc1	n	n	n	n	x	x
O=C(Nc1ccc2[nH]c(=O)[nH]c2c1)c1cc(I)ccc1Cl	n	n	n	n	x	x
CC(Sc1nncs1)C(=O)NC1CCCc2ccccc21 (centres undefined)	n	n	n	n	x	x
Cc1ccc(NC(=O)/C(=C/c2ccc(N(C)C)cc2)NC(=O)c2ccccc2F)cc1Cl	n	n	n	n	x	x
COc1ccc(CCNc2cc(N3CCCC3CO)ncn2)cc1 (centres undefined)	n	n	14	n	n	n
O=C(Nc1ccc(Cl)cc1Cl)c1cc(S(=O)(=O)N2CCN(Cc3ccc4c(c3)OCO4)CC2)ccc1F	n	n	n	n	x	x
CCOC(=O)c1c(NC(=O)c2cc3ccccc3o2)sc2c1CCCC2	n	n	n	n	x	x
C=CCc1cc2c(C)cc(=O)oc2c(I)c1O	n	n	7.1	n	n	n
CC1(C)c2ccccc2N(CC(=O)NCc2ccc(Cl)cc2)C12C=Cc1cc([N+](=O)[O-])ccc1O2 (centres undefined)	n	n	6.3	n	n	n
COc1cccc(OC)c1C(=O)N=c1sc2cc(F)ccc2n1C	n	n	n	n	x	x
CC1C(=O)NN=C1C(=O)N/N=C\c1cccc(O)c1 (centres undefined)	n	n	n	n	x	x
CCN(CC)c1ccc(C(=O)Nc2cc(C(=O)NCc3ccccc3OC)ccc2N2CC3CC(C2)c2cccc(=O)n2C3)cc1 (centres undefined)	n	n	n	n	x	x
Cc1cc(C)nc(N2CC(=O)N(C)C2=N)n1	n	n	5.5	n	n	n
COc1cc(C(=O)Nc2ccc3oc(-c4ccc(I)cc4)nc3c2)cc(OC)c1OC	n	n	21	n	n	n
NC(=O)c1oc2ccccc2c1NC(=O)c1ccc(Cl)cc1	n	n	n	n	x	x
CC(C)OC(=O)/C(C#N)=C\c1cccs1	n	n	6.0	n	n	n
O=C1N[C@H](CO)C(=O)N2C[C@@H](NCc3nc(-c4ccc(F)cc4)cs3)C[C@@H]12	n	n	7.7	n	n	n
CN1CCN(C(=O)/C=C/c2c(Cl)cccc2Cl)CC1	n	n	7.2	n	n	n
NC(=O)c1cnc(Nc2ccc3ncccc3c2)s1	n	n	n	n	x	x
CCOC(=O)C1=C(C)NC2=C(C(=O)CC(C)(C)C2)C1c1ccc(OC)c(OC)c1OC (centres undefined)	n	n	11.8!	n	n	n
CCCCN(CCCC)CC(O)CN(c1ccc(OC)cc1)S(=O)(=O)c1ccccc1 (centres undefined)	n	n	n	n	x	x
CC(=O)N1CCSc2cc(S(=O)(=O)Nc3ccc(Cl)cc3)ccc21	n	n	5.0	n	n	n
COc1ccc(NC(=O)c2ccoc2C)c(OC)c1	n	n	6.1	n	n	n
CC(NC(=O)c1ccco1)c1ccc(I)cc1 (centres undefined)	n	n	n	n	x	x
